Screens deposited in PubChem BioAssay by Buhrlage Lab, Dana-Farber Cancer Institute and Novartis Institutes for BioMedical Research (Cambridge, Mass).
Shown are actives, neighbours in structure and some others; about 12% of the full set was active somewhere.
USP10 inh: human USP10 deubiquitinase inhibition | inhibition, % at 20 µM | Q14694 | purified USP10, Ub-rhodamine fluorescence, 60 min | 1.1% of 47,000 active
Target sequence (Q14694 whole entry, looked up): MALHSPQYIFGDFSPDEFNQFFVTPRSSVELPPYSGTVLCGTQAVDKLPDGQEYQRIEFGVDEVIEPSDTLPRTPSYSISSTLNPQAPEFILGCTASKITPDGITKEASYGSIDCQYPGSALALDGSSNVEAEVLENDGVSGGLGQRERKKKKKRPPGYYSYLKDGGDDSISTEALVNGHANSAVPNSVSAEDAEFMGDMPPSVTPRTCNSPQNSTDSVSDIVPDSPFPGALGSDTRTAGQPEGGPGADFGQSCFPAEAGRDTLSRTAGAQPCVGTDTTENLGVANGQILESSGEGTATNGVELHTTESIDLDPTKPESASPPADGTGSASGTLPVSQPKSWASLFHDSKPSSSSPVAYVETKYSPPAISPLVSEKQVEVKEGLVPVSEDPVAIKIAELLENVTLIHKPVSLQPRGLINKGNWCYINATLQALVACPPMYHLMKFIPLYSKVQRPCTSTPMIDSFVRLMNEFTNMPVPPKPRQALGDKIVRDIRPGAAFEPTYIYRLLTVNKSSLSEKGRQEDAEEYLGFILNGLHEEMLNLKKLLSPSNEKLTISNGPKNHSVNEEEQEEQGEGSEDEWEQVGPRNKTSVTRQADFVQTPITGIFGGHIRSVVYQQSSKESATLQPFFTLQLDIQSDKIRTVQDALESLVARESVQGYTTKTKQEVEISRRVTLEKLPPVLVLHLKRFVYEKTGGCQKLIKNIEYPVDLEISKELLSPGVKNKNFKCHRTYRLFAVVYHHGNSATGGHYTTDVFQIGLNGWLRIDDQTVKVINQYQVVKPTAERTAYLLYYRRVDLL
USP17 block: inhibitors of human USP17 deubiquitinase. A8MUK1. purified USP17, Ub-rhodamine cleavage fluorescence, 3 h. inhibition, % at 50 µM. 6.5% of 47,000 active. AID 1645855
USP30 block: inhibitors of human USP30 deubiquitinase. Q70CQ3. purified USP30, Ub-rhodamine cleavage fluorescence. inhibition, % at 25 µM. 5.3% of 47,000 active
USP8 inh: blocks human USP8 ubiquitin-rhodamine cleavage; P40818; purified USP8, Ub-rhodamine cleavage fluorescence, 30 min; inhibition, % at 20 µM; 4.2% of 47,000 active
UCHL1 block: human UCHL1 deubiquitinase inhibition | purified UCHL1, Ub-rhodamine cleavage fluorescence | inhibition, % at 20 µM | 0.2% of 47,000 active
USP7 block: human USP7 deubiquitinase inhibition | AID 1645854 | 0.3% of 47,000 active | purified USP7, Ub-rhodamine cleavage fluorescence | inhibition, % at 20 µM | Q93009
Active calls of the source: *. No stated cut-off is given here; in the data, active means inhibition above about 30%; inactive means the rest.

Screening COc1ccccc1-c1noc(-c2nn(-c3ccc(C)cc3)ccc2=O)n1 returned USP10 inh -1.4, USP17 block -3.0, USP30 block -4.9, USP8 inh -13.4, UCHL1 block 0.9 and USP7 block -31.9.
`Cc1nn(-c2ccccc2)c2c1N=C1C(Cl)=CC(Cl)=CN1C21C(=O)Nc2ccccc21` (centres undefined) gave USP10 inh 3.5, USP17 block 82.1*, USP30 block 15.3, USP8 inh 93.7*, UCHL1 block 14.9 and USP7 block 65.3*.
`COc1ccccc1NC(=O)c1nn(-c2cccc(F)c2)c(OC)cc1=O` gave USP10 inh 3.0, USP17 block 46.1*, USP30 block 75.8*, USP8 inh 16.7, UCHL1 block 5.3 and USP7 block 7.0.
Screening Cc1ccccc1CC(=O)N1CCCc2c(cnn2C)C1 returned USP10 inh -2.5, USP17 block 8.0, USP30 block -0.1, USP8 inh 15.5, UCHL1 block -0.2 and USP7 block 0.3.
CSc1nc(C)c2c(n1)N(c1ccc(C(C)C)cc1)CC2 was read as USP10 inh -1.2, USP17 block 41.0*, USP30 block 12.5, USP8 inh 0.2 and UCHL1 block 2.7.
CC(=O)c1ccc(NC(=O)CSc2nc3nc(C)ccc3o2)cc1 was read as USP10 inh 11.3, USP17 block 46.2*, USP30 block -16.0, USP8 inh -58.2, UCHL1 block -1.3 and USP7 block 1.1.
Cc1cc(C(=O)N2CC[C@@H]3CN(Cc4cccc(Cl)c4)S(=O)(=O)[C@@H]3CC2)no1 was read as USP10 inh 0.2, USP17 block -2.5, USP30 block 12.7, USP8 inh -16.5, UCHL1 block -0.2 and USP7 block -5.4.
For Cn1cc(C(=O)N2[C@H](c3ccccc3F)C[C@H]3NC(=O)CCC[C@@H]32)cn1 the results were USP10 inh 3.5, USP17 block 17.4, USP30 block 19.6, USP8 inh 28.0, UCHL1 block 2.9 and USP7 block 5.4.
CCC(C)NC(=O)c1cc2c(=O)n3cccc(C)c3nc2n1Cc1ccccc1 (centres undefined) was read as USP10 inh 0.0, USP17 block 12.5, USP30 block 0.1, USP8 inh 4.0, UCHL1 block -2.3 and USP7 block -7.2.
`C[C@H]1[C@H](C)CCC23CC[C@]4(C)[C@@](C=CC5[C@@]6(C)CC[C@H](O)C(C)(C)[C@@H]6CC[C@]54C)(OC2=O)[C@H]13` (some centres undefined) gave USP10 inh 20.2, USP17 block 50.3*, USP30 block 56.2*, USP8 inh 1.0, UCHL1 block 1.8 and USP7 block 7.7.
Screening CCOC(=O)C1CCN(C(=O)Cn2c(=O)cc(C)c3c(-c4ccccc4)nn(-c4ccccc4)c32)CC1 returned USP10 inh -0.7, USP17 block 10.0, USP30 block 33.9*, USP8 inh 7.4, UCHL1 block 3.9 and USP7 block 7.2.
`CC1=C(c2ccccc2)S(=O)(=O)N(CC(=O)Nc2ccc(Br)c(C)c2)C1=O` gave USP10 inh -1.7, USP17 block -0.6, USP30 block -35.8, USP8 inh 5.7, UCHL1 block 1.7 and USP7 block -8.8.
For Cc1nnc(-c2cccnc2N2CCN(C(=O)NC3CCCCC3)CC2)o1 the results were USP10 inh 2.8, USP17 block 3.7, USP30 block 7.0, USP8 inh -8.6, UCHL1 block 0.5 and USP7 block 4.0.
Screening Cc1nc(N2CCCC2)ncc1C(=O)Nc1ccc(Cl)cc1 returned USP10 inh 1.8, USP17 block 44.8*, USP30 block 5.3, USP8 inh 1.1, UCHL1 block 3.6 and USP7 block 3.1.
Cc1ccc(NC(=O)c2ccn(COc3ccc(Cl)c(C)c3)n2)nc1 was read as USP10 inh 7.2, USP17 block 33.9*, USP30 block 22.3, USP8 inh 18.9, UCHL1 block -0.1 and USP7 block 3.7.
For COc1ccc(C2Nc3ccccc3C(=O)N2c2ccc3c(c2)OCO3)cc1O (centres undefined) the results were USP10 inh -0.6, USP17 block 45.2*, USP30 block 14.5, USP8 inh 56.6*, UCHL1 block 3.1 and USP7 block -2.4.
CCc1cccc2c(C(=O)COc3ccc(C#N)cc3)c[nH]c12 was read as USP10 inh 15.9, USP17 block 42.9*, USP30 block 90.6*, USP8 inh 81.8*, UCHL1 block 4.4 and USP7 block 2.9.
For Cc1ccc(NC(=O)C2C3C=CC4(O3)C2C(=O)N(CCc2ccccc2)C4C(=O)NC2CCCCC2)cc1C (centres undefined) the results were USP10 inh 9.0, USP17 block 30.4*, USP30 block 28.3, USP8 inh 28.0, UCHL1 block 5.8 and USP7 block -106.2.
For CCN(CC)C(=O)c1sc(NC(=O)/C=C/c2c(F)cccc2Cl)c(C#N)c1C the results were USP10 inh 15.8, USP17 block 62.1*, USP30 block -29.0, USP8 inh -3.8, UCHL1 block 6.8 and USP7 block 8.1.
Oc1cccc2c(-c3ccc(O)c4c(O)cccc34)ccc(O)c12 was read as USP10 inh 70.5*, USP17 block 98.1*, USP30 block 93.8*, USP8 inh 97.6*, UCHL1 block 77.8* and USP7 block -53.7.
For COc1cccc(Cc2nc(-c3cn(-c4ccccc4)nn3)no2)c1 the results were USP10 inh -5.5, USP17 block -3.7, USP30 block -59.2, USP8 inh -2.2, UCHL1 block -4.9 and USP7 block -4.1.
Screening COc1ccc(-c2ncc3c(n2)CCN(C(=O)c2ccc(F)cc2)C3)cc1 returned USP10 inh -3.4, USP17 block -4.1, USP30 block -14.9, USP8 inh 8.9, UCHL1 block 1.8 and USP7 block -35.9.
For CO\C=C(C(=O)OC)/C(C)=C\C=C\c1ccc(OCC=C(C)C)c(O)c1 the results were USP10 inh 20.5, USP17 block 40.3*, USP30 block 27.2, USP8 inh 7.6, UCHL1 block 7.4 and USP7 block 3.9.
Screening Cc1ccc(S(=O)(=O)c2nnn3c2nc(NCc2ccc(F)cc2)c2ccccc23)cc1C returned USP10 inh -4.2, USP17 block 11.9, USP30 block 22.1, USP8 inh 51.0*, UCHL1 block 0.0 and USP7 block 5.1.
Screening CCN1CCC2(CC1)CC(NC(=O)c1cccnc1)c1ccccc1O2 (centres undefined) returned USP10 inh 0.2, USP17 block -26.1, USP30 block 6.5, USP8 inh -189.6, UCHL1 block 1.8 and USP7 block 1.7.
Screening Cc1ccc(CNc2nc3c(-c4ccc(C)cc4)nnn3c3ccccc23)cc1 returned USP10 inh 3.0, USP17 block 4.7, USP30 block -0.3, USP8 inh 3.7, UCHL1 block -0.5 and USP7 block 6.3.
`CCOc1ccc(NC(=O)CSc2nnc(-c3ccccn3)n2Cc2ccco2)cc1` gave USP10 inh -3.3, USP17 block -33.2, USP30 block -38.2, USP8 inh -168.0, UCHL1 block -1.8 and USP7 block -5.7.
